Compounds with a hit are over-represented: about 10% of the library has one in this group of screens.
CCT modulator: High-Throughput Screening for Modulators of Cytosolic Chaperonin Activity. 0.3% of 360,000 active. AID 651819, 2012. activity change, % (no concentration beside the values), hits read low. purified chaperonin ATPase assay, HTRF ADP detection, 30 min; in the data active means activity change below about -30%
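Nucleotide hydrolysis assay: TRiC at 20–40 nM final (set by batch activity) with 10 uM ATP, 30 min at 37 °C, in presence of 76 uM compound. Detection by competitive ADP HTRF, 30 min ambient.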
Sfp PPTase inh: qHTS Assay for Inhibitors of Bacillus subtilis Sfp phosphopantetheinyl transferase (PPTase) | 4'-phosphopantetheinyl transferase ffp (Bacillus subtilis), Q9F4F7 | Biochemical Sfp PPTase activity, qHTS | Potency, µM, actives largely listed as inhibitors | 3.5% of 310,000 active;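 further: the enzyme is Sfp with the accession as filed and its product quenches rhodamine fluorescence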
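Fluorescence-quenching assay with 15 nM Sfp, 5 uM rhodamine-CoA and 12.5 uM BHQ-2-labelled ybbR peptide in pH 7.6 Hepes/MgCl2 buffer. Enzyme was pre-incubated with compound for 15 min at room temperature. Rate was taken from the 30-min fluorescence change (525/598 nm).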
G9a block: qHTS Assay for Inhibitors of Histone Lysine Methyltransferase G9a; G9a H3K9 monomethylation, AlphaScreen, 2 h; 8.8% of 350,000 active; AID 504332, 2011; Histone-lysine N-methyltransferase EHMT2 (Homo sapiens), Q96KQ7; Potency, µM (highest dose often 102 µM), usual class: inhibitors; further: nearly all actives have a fitted effect of over 75% in size
Target sequence (Q96KQ7 913-1193 limits assumed): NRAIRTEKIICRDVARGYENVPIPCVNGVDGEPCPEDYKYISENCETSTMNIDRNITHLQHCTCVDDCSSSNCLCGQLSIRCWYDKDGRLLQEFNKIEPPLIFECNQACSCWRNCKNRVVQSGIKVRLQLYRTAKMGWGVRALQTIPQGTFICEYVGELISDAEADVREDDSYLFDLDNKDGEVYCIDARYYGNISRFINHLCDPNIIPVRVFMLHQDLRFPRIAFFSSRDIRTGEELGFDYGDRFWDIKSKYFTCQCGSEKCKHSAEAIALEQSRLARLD
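Enzyme 20 nM + cpd, 15 min RT; add b-H3K9 pep 500 nM / SAM 20 uM; 2 h RT; anti-H3K9me1 Ab 0.5 ug/mL + SA donor / anti-rabbit acceptor beads 20 ug/mL each, 10 min; AlphaScreen read.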
PLK1 PBD inh: qHTS for Inhibitors of PLK1-PDB (polo-like kinase 1 - polo-box domain): Primary Screen | Plk1 PBD binding of FITC phosphopeptide, fluorescence polarization | Serine/threonine-protein kinase PLK1 (Homo sapiens), P53350 | Potency, µM, most hits filed as inhibitors | 2.8% of 360,000 active | AID 720504, 2013; further: series mostly up to about 57 µM; nearly all actives have a fitted effect of over 65% in size
MmCpn inh: Inhibitors of TCP-1 ring complex (TRiC) of Methanococcus maripaludis (MmCpn): qHTS; Potency, µM (top dose mostly 76.9 µM), actives largely listed as inhibitors; AID 504842, 2011; Chaperonin Mm-Cpn (Methanococcus maripaludis); purified Mm-Cpn ATPase, ADP Transcreener TR-FRET; 0.031% of 330,000 active; further: nearly all actives have a fitted effect of over 80% in size
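ATP (10 uM final) was added to archaeal chaperonin (25 nM final) after 10 min exposure to test compound at 37°C; after 30 min further incubation, ADP was detected by competitive TR-FRET.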
VDR inh: Inhibitors of the vitamin D receptor (VDR): qHTS; Vitamin D3 receptor (Homo sapiens), P11473; VDR-SRC2-3 peptide fluorescence polarization, 2 h; Potency, µM, actives largely listed as inhibitors; 0.93% of 400,000 active; AID 504847, 2011
Target sequence (P11473 whole entry, looked up): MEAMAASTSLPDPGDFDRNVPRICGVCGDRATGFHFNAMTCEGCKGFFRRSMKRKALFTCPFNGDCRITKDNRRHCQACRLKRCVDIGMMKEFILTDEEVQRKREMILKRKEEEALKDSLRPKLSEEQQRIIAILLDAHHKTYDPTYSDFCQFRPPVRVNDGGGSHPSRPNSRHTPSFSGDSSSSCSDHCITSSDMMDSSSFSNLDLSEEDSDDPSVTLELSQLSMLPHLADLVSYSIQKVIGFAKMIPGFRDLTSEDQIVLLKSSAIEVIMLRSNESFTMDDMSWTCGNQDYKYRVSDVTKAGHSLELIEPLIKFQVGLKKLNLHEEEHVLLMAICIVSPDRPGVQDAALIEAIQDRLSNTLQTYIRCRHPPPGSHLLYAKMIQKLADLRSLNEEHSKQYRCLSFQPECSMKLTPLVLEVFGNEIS
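Signal is fluorescence polarization, reporting how far test compounds block the interaction of VDR with the SRC2-3 coregulator peptide after a 2 h room-temperature incubation.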
Each line names hits and unclear results; the compound was inactive in the other large screens. Unless noted, the call rests on the fitted dose curve; in most records, active means well fitted curve in the direction sought with a large enough effect; inconclusive means small, poorly fitted or top-dose-only effect, or another doubt; inactive means no such curve, though single readings can be large; an effect the other way counts as inactive or inconclusive.

Fc1ccc(N2CCN(Cc3cccn3-c3nnc(N4CCN(C5CCCCC5)CC4)s3)CC2)cc1	G9a block inconclusive (no result: CCT modulator, Sfp PPTase inh, PLK1 PBD inh, MmCpn inh)
COc1ccc(CN(C)S(=O)(=O)c2nnc(NC(=O)c3cccc(C)c3)s2)cc1OC	none
Oc1ccccc1-c1nnc(COc2ccccc2)o1	none
O=C(O)c1ccc(-n2c(O)c(C=C3N=c4ccccc4=N3)sc2=S)cc1	G9a block inconclusive, PLK1 PBD inh inconclusive
Cc1ccc(S(=O)(=O)C(CNC(=O)C(=O)NCCc2ccc(F)cc2)c2cccs2)cc1 (stereo not given)	none (no result: CCT modulator, Sfp PPTase inh, PLK1 PBD inh, MmCpn inh)
C[C@@H]1CCCCO[C@@H](CN(C)Cc2ccncc2)[C@@H](C)CN([C@H](C)CO)C(=O)c2cc(NC(=O)c3ccccc3)ccc2O1	CCT modulator -33.6 (no result: Sfp PPTase inh, G9a block, MmCpn inh, VDR inh)
Cc1ccc(CNC(=O)c2ccc(N3CCCC3)c(NC(=O)Nc3ccc(F)c(Cl)c3)c2)cc1	none (no result: CCT modulator, Sfp PPTase inh, PLK1 PBD inh, MmCpn inh)
COC(=O)C1[C@@H](OC)C(OC(=O)COc2ccc(OC)cc2)C[C@@H]2CN3CCc4c([nH]c5cc(OC)ccc45)[C@H]3C[C@H]12 (stereo not given in full)	none (no result: CCT modulator, PLK1 PBD inh, MmCpn inh)
CC(C)[C@@H](CC(=O)N[C@@H]1CCNC[C@H]1C(=O)N[C@H](CC(=O)N[C@@H](CCC(=O)O)CC(=O)O)Cc1c[nH]c2ccccc12)NC(=O)C[C@H](Cc1c[nH]c2ccccc12)NC(=O)[C@@H]1CCCC[C@H]1N	none (no result: CCT modulator, G9a block, PLK1 PBD inh, MmCpn inh)
COc1ccc(CCNS(=O)(=O)c2ccc(N3CCCCS3(=O)=O)cc2)cc1	none (no result: CCT modulator, Sfp PPTase inh, PLK1 PBD inh, MmCpn inh)
CSc1nnc(-c2ccccc2)o1	none
COc1cccc(C2=Nc3cccc4cccc(c34)N2)c1	G9a block 15.8µM
O=C(O)Cn1c2ccccc2c2n[nH]c(=S)nc21	Sfp PPTase inh 44.7µM, G9a block 2.24µM, PLK1 PBD inh 26.7µM
Cc1ccc(/C=N/N2CCN(Cc3ccc(Cl)cc3)CC2)o1	Sfp PPTase inh 25µM, G9a block 50µM, VDR inh inconclusive
NC(=S)N/N=C/c1ccccc1[N+](=O)[O-]	Sfp PPTase inh 4.47µM, PLK1 PBD inh inconclusive (no result: G9a block)
c1ccc2c(NCCN3CCOCC3)nc(-c3ccoc3)nc2c1	none (no result: CCT modulator, PLK1 PBD inh, MmCpn inh)
CN1CCN(C(=S)c2cn(CCOc3ccccc3)c3ccccc23)CC1	G9a block 40µM
CCOc1ccc(OCC)c(NC(=O)CCc2nc3cccnc3n2Cc2cccs2)c1	none (no result: CCT modulator, Sfp PPTase inh, PLK1 PBD inh, MmCpn inh)
COc1ccc(CN2CCC(C(=O)N3CCN(c4ccccc4F)CC3)CC2)cc1OC	G9a block inconclusive
Cc1nc(N2CCCC2)c2c(C(=O)Nc3cccc(C)c3C)c(C)oc2n1	none (no result: CCT modulator, Sfp PPTase inh, PLK1 PBD inh, MmCpn inh)
COc1cccc(CN2CCCC(C(=O)N3CCCCC3)C2)c1 (stereo not given)	G9a block 10µM
COCCNc1ncnc2ccc(-c3ccc(C(=O)N(C)C)cc3)cc12	none (no result: CCT modulator, PLK1 PBD inh, MmCpn inh)
NC(=O)NC(=O)CSc1nnc(-c2ccco2)n1Cc1ccccc1	none
CC(C)(C)C(=O)COc1ccccc1[N+](=O)[O-]	CCT modulator -48.2
CCOc1cc(/C=C2\C(=O)N(Cc3ccc(C)cc3)C(C)=C2C(=O)OC)ccc1O	Sfp PPTase inh 18µM, G9a block 8.9µM, VDR inh inconclusive
Cn1c(-[n+]2c(-c3ccccc3)cc(-c3ccccc3)cc2-c2ccccc2)nc2cc([N+](=O)[O-])ccc21	Sfp PPTase inh 22µM, G9a block 1.8µM
O=C(O)CCC(=O)Nc1ccc(N2CCCCCC2)cc1	Sfp PPTase inh 22µM, G9a block 0.89µM, VDR inh inconclusive
CN1CCN(C(=S)NC(=O)c2ccccc2Cl)CC1	G9a block 50µM
CCOC(=O)c1c(C)[nH]c(C(=O)COC(=O)COc2ccccc2C=O)c1C	PLK1 PBD inh 19µM, VDR inh inconclusive
C(=C\c1nc2ccccc2[nH]1)/c1ccccc1	none
O=C(CSc1ccc(-c2ccccn2)nn1)N1CCCC1	Sfp PPTase inh 45µM, G9a block 3.5µM, PLK1 PBD inh 13µM, VDR inh 71µM
CCN(CC)c1ccc(S(=O)(=O)N2CCOCC2)cc1NC(=O)CSc1nncs1	G9a block 35µM (no result: Sfp PPTase inh)
CC(C)CN1CCC(C(=O)NCC2CCCO2)CC1 (stereo not given)	Sfp PPTase inh inconclusive, G9a block 10µM
COc1c(Cl)cc(-c2noc(C)c2C(=O)NCc2ccccc2)cc1Cl	PLK1 PBD inh 30µM
CCc1cccc(CC)c1NC(=S)/C(=C(\[O-])c1ccc(Cl)s1)[n+]1ccccc1	G9a block 45µM
COc1ccc(Nc2nc(-c3cc4cccc(OC)c4oc3=O)cs2)cc1	Sfp PPTase inh inconclusive, G9a block 45µM
COc1ccc(NC(=O)C(NS(=O)(=O)c2cccc3nsnc23)c2ccccc2)cc1 (stereo not given)	none (no result: CCT modulator, Sfp PPTase inh, PLK1 PBD inh, MmCpn inh)
Cc1ccc(Cn2c(CNC(=O)c3cccc(C)c3)nc3ccccc32)cc1	none (no result: CCT modulator, Sfp PPTase inh, PLK1 PBD inh, MmCpn inh)
COc1cc(OC)c(C2C(C#N)=C(N)OC3=C2C(=O)CC(C)C3)cc1OC (stereo not given)	none
O=c1[nH][nH]c2c(N=Cc3ccccc3O)ccc(F)c12	Sfp PPTase inh 7.94µM, G9a block 8.91µM, PLK1 PBD inh 10.6µM, VDR inh inconclusive
O=C1C(C=Nc2ccccc2O)=C(O)c2ccccc21	none
CC(=O)c1c(C)n(-c2ccc(C)cc2)c2ccc(OC(=O)COc3ccccc3)cc12	none (no result: CCT modulator, Sfp PPTase inh, PLK1 PBD inh, MmCpn inh)
Cc1cc(C)n2nc(SCC(=O)NC3CCCCC3)nc2n1	Sfp PPTase inh 39.8µM, G9a block 44.7µM, PLK1 PBD inh inconclusive
CCCN1C[C@H](CSC)C[C@H]2c3cccc4[nH]cc(c34)C[C@@H]21	none (no result: CCT modulator, PLK1 PBD inh, MmCpn inh)
O=[N+]([O-])c1ccc(Cl)c(/C=N/n2c(COc3ccccc3)n[nH]c2=S)c1	Sfp PPTase inh inconclusive, G9a block 8.91µM, PLK1 PBD inh 23.8µM, VDR inh inconclusive
CN(C)CCNC(=O)C(=O)C1C(=O)Nc2ccccc21 (stereo not given)	G9a block 31.6µM (no result: CCT modulator, PLK1 PBD inh, VDR inh)
CCCCCCCCCCCCCCCC(=O)OCC(COP(=O)(O)O)OC(=O)CCCCCCCCCCCCCCC (stereo not given)	none (no result: CCT modulator, PLK1 PBD inh, MmCpn inh)
O=C(C#Cc1ccccc1)c1cccc([N+](=O)[O-])c1	G9a block 3.5µM, PLK1 PBD inh 0.6µM, VDR inh inconclusive
NS(=O)(=O)c1ccc2nc(NC(=O)Nc3ccc(F)cc3)sc2c1	G9a block 50µM
CC(C)C1C(c2ccccc2)NC(c2ccccc2)CC1(O)c1ccc(F)cc1 (stereo not given)	Sfp PPTase inh 56.2µM (no result: G9a block)
